# IDE inh: cellular human IDE inhibition; HEK cells, FAbetaB cleavage, fluorescence polarization; 0.41% of 320,000 active; AID 434962; P14735; inhibition, % at 5.59 µM;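 active = percent inhibition above the average of all tested compounds plus 3 SD, set per screening campaign, cut at about 16% in these data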;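 also: IDE supplied by intact live HEK cells; FP after avidin binding of uncleaved biotin substrate so inhibition keeps polarization high; 0% = DMSO wells and 100% = 60 µM reference IDE inhibitor Ii1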
# TPT1 inhibitor: inhibitors of Candida albicans tRNA 2'-phosphotransferase TPT1 | recombinant caTPT1, FP RNA substrate dephosphorylation | inhibition, % at 5 µM | 0.81% of 300,000 active;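 active = inhibition above the mean of all tested compounds plus 3 SD, set per screening campaign, cut at about 24% in these data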;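 also: plate controls were DMSO alone for no effect and ferristatin control at 100 nM for full effect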
# HNF4A DNA FP: change in binding of human HNF4 alpha to DNA; P41235; HNF4a-FITC DNA binding, fluorescence polarization, 1 h; activity change, % at 10 µM; 0.3% of 360,000 active; in the data active = activity change above about 30%, passing the limit was not always enough
# Target sequence (P41235 whole entry, looked up): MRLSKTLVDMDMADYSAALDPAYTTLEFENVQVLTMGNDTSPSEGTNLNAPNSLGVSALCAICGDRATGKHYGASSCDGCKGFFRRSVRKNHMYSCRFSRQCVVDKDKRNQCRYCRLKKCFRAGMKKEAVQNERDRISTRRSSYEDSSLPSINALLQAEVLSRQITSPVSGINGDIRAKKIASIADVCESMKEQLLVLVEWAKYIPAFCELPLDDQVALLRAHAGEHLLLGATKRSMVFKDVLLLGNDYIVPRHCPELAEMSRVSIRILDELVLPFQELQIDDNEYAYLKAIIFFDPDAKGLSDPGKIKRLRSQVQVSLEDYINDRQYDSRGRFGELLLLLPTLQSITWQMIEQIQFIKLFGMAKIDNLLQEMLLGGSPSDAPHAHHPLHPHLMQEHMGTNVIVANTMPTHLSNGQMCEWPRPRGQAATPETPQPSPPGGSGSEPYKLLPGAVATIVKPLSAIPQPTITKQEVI
# CRFR2-BP ag: CRF-BP/CRF-R2 complex agonism. HEK293 CRF-R2/CRF-BP, calcium dye fluorescence (FLIPR); percent of saturating CRF peptide response. activation, % at 13.2 µM. 0.46% of 350,000 active. AID 588473;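 active = activation of at least 50%, plus an integration ratio under a set limit after plate pattern correction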;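 also: plate controls were neutral control wells without compound for no effect and CRF at EC100 for full effect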
# IDE cell activ: IDE (human) activation, cell-based; HEK cells, FAbeta-B cleavage, fluorescence polarization; 0% vehicle, 100% cell-free pure enzyme wells; P14735; 0.073% of 340,000 active; AID 493087; activation, % at 5.96 µM;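 active = activation above the mean of all tested compounds plus 3 SD, set per screening campaign, cut at about 17% in these data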
# * marks the source's active call; other numbers are inactive results; · = no result shown. A selection: hits, their analogues and other compounds. The true share with any hit is near 1.4%.
SMILES,IDE inh,TPT1 inhibitor,HNF4A DNA FP,CRFR2-BP ag,IDE cell activ
CCC1(c2ccccc2)NC(=O)N(CC(=O)N2CCc3ccccc32)C1=O (configuration not stated),1,·,0,7,1
COc1ccc(/C(O)=C/c2nc3ccc(C(=O)NCCc4cccc(C)c4)cc3[nH]c2=O)cc1OC,9,67*,44*,7,-7
COc1cc(OC)c(OC)cc1/C=C1/Cc2ccccc2C1=O,5,-5,-48,51*,-8
Cn1c(=O)c(C(=O)COc2ccc(C#N)cc2)c(N)n(Cc2ccccc2)c1=O,-3,-3,2,55*,-1
CC(C)Cn1c(N)c(C(=O)CSc2nc3ccccc3n2C)c(=O)n(C)c1=O,4,0,48*,1,1
COc1ccc(C(=O)CSc2nnn(-c3cccc(NC(C)=O)c3)n2)cc1,-1,4,2,69*,·
N#CC(C#N)=C1C=C2C=C(N3CCCCC3)CCC2CC1 (configuration not stated),-30,3,·,187*,·
Oc1ccc(Cl)cc1C=Nc1ccccc1Br,1,-4,4,7,7
Cc1cc2nc(C3CCCCC3)c(Cc3ccccc3)n2c(C)c1Br,·,·,3,·,·
CC(C)CC(=O)Nc1ccc(C(=O)COC(=O)Cc2n[nH]c(=O)c3ccccc23)cc1,-2,·,-2,51*,2
COc1ccc(Cn2c(=O)c3[nH]cnc3n(-c3ccc(C)cc3)c2=O)cc1,10,-2,1,-1,-2
NS(=O)(=O)c1ccc(NS(=O)(=O)c2ccc(NC(=O)c3ccc(-c4ccccc4)cc3)cc2)cc1,36*,8,-26,9,-23
C[C@@]12C(=O)N(CC3CC3)CC(=O)N1[C@H](/C=C/c1ccccc1)[C@@H]1C(=O)N(c3ccccc3)C(=O)[C@@H]12,5,-1,4,0,2
O=C(COC(=O)CSc1cc(Cl)ccc1Cl)NCc1ccc2c(c1)OCO2,3,2,0,52*,3
Cc1ccc([C@H]2C[C@H](O)[C@@H](n3cc(COC(=O)c4ccccc4)nn3)CN2Cc2cccs2)cc1,·,·,2,3,·
N#CC(C#N)=C(Nc1ccc(F)cc1)SCc1cccc(F)c1,4,-3,13,105*,5
CCCCC[C@@H](C)N1C[C@@H](COCc2ccccc2)Oc2cc(N3CCC[C@H]3COC)ccc2S1(=O)=O,·,·,-4,·,·
N#Cc1ccsc1NC(=O)c1ccc(Cl)c([N+](=O)[O-])c1,-3,11,5,67*,1
O=C(CN1C(=O)C2CC=CCC2C1=O)Nc1nnc(C2CC2)s1 (configuration not stated),-4,·,0,3,2
COC(=O)c1c(-c2ccc(C)cc2)csc1NC(=O)c1c(-c2ccccc2)noc1C,-1,0,·,·,·
COc1cc([N+](=O)[O-])ccc1-c1ccc(/C=N/NC(=O)OC(C)(C)C)o1,2,18,20,57*,2
Cc1ccc(OCC(=O)NNC(=S)NC(=O)c2cccs2)c(C)c1,·,·,-3,50*,0
CC(C)(C)c1ccc(C(=O)NC(=S)NNC(=O)c2cccs2)cc1,5,2,-1,290*,-2
CCCCNC(=O)C1(C)CCCCN1C(=O)c1csnn1 (configuration not stated),·,·,0,·,·
O=C(Nc1cc(S(=O)(=O)N2CCOCC2)ccc1N1CCOCC1)c1ccccc1F,3,·,4,0,20*
SMILES,IDE inh,TPT1 inhibitor,HNF4A DNA FP,CRFR2-BP ag,IDE cell activ
O=C(Nc1cccc(S(=O)(=O)N2CCCCC2)c1)c1ccccc1NS(=O)(=O)c1ccc(F)cc1,3,2,3,64*,7
CCCCn1c(=NC(=O)c2cccnc2)c(C#N)cc2c(=O)n3cccc(C)c3nc21,-8,-7,-1,89*,11
COc1cc(OC)c(OC)cc1/C=N/Nc1ncnc2c1[nH]c1ccccc12,8,2,-3,-1,-5
O=C(Nc1cc(S(=O)(=O)N2CCCCC2)ccc1O)c1ccccc1NS(=O)(=O)c1ccc(F)c(F)c1,5,-3,-2,111*,7
COc1ccc(/C=N/Nc2ncnc3c2[nH]c2ccc(C)cc23)c(OC)c1OC,39*,2,13,-1,·
C=CCOC(=O)C1=C(C)NC(SCC(=O)N(CC)CC)=C(C#N)C1c1ccccc1 (configuration not stated),1,-2,-3,-1,14
COc1cc(/C=C(\C#N)c2ccccn2)ccc1OCc1ccccc1,7,-2,-3,1,-4
CCCCN1C(=O)/C(=C2/Sc3ccc(OC)cc3N2CC)SC1=S,-1,3,6,23,6
CCOc1ccc(S(=O)(=O)N2CCN=C2c2ccccc2)cc1,-2,-2,0,-4,4
Cn1c(=O)oc2cc(S(=O)(=O)N3CCc4ccccc43)ccc21,2,6,-1,2,-3
Cc1nc2ccccc2c(=O)n1-c1ccc(NS(=O)(=O)c2ccccc2)cc1,6,3,-1,-1,4
COc1ccc(CNC(=O)C(=O)NC2CC(C)(C)NC(C)(C)C2)cc1,-4,-2,138*,0,6
Cc1cc(C)c(C(=O)c2cccs2)c(C)c1,·,·,3,-6,0
COc1ccc(CNC(=O)CN(c2cccc([N+](=O)[O-])c2)S(C)(=O)=O)cc1,-3,-2,3,3,-3
CCCCCCCCNC(=O)/C(C#N)=C/c1ccccc1[N+](=O)[O-],7,-3,-1,62*,-12
O=C(Nc1ccncc1)c1ccc(Cl)c(S(=O)(=O)N2CCCC2)c1,5,-2,-3,0,4
CCOC(=O)c1cn(Cc2ccccc2)c(C(=O)OC(C)(C)C)c1O,8,-1,0,62*,7
CCOc1cc(C=C2C(=O)c3ccccc3C2=O)ccc1OCC(=O)Nc1ccc(C)cc1,2,-4,-1,113*,5
O=C(Nc1cc(C(F)(F)F)ccc1Cl)c1cccnc1,1,0,-1,106*,-4
Cc1cccc(C(=O)NC(=S)NNC(=O)c2ccc(Cl)cc2)c1,-1,3,-2,213*,-3
CNc1nc2cccnc2s1,8,-4,1,-1,6
CCCNS(=O)(=O)c1ccc(Oc2ncc(C(F)(F)F)cc2Cl)cc1,-5,0,-1,81*,-2
O=C(Nc1ccc(Br)cc1Cl)c1ccc2c(=O)n3c(nc2c1)CCC3,8,3,0,101*,5
CC(C)(OC(=O)c1ccc(C#N)cc1)c1cc2ccccc2c(=O)o1,-2,·,-5,0,2

# Screening data from PubChem BioAssay.
